Sampled rows, rich in hits. Any-hit rate of the full collection: about 4.2%.
TRPV1 PAM: HTS Assay for Compounds that Act as Potentiators of the Vanilloid Receptor 1; Transient receptor potential cation channel subfamily V member 1 (Homo sapiens), Q8NER1; potentiation, % at 8.33 µM; TRPV1-expressing cells, Fluo-8 calcium influx, capsaicin EC20 potentiation; actives 0.02% (n = 320,000); AID 540277, 2011; in the data active = potentiation above about 80%; inconclusive = between about 30% and that limit
Target sequence (Q8NER1 whole entry, looked up): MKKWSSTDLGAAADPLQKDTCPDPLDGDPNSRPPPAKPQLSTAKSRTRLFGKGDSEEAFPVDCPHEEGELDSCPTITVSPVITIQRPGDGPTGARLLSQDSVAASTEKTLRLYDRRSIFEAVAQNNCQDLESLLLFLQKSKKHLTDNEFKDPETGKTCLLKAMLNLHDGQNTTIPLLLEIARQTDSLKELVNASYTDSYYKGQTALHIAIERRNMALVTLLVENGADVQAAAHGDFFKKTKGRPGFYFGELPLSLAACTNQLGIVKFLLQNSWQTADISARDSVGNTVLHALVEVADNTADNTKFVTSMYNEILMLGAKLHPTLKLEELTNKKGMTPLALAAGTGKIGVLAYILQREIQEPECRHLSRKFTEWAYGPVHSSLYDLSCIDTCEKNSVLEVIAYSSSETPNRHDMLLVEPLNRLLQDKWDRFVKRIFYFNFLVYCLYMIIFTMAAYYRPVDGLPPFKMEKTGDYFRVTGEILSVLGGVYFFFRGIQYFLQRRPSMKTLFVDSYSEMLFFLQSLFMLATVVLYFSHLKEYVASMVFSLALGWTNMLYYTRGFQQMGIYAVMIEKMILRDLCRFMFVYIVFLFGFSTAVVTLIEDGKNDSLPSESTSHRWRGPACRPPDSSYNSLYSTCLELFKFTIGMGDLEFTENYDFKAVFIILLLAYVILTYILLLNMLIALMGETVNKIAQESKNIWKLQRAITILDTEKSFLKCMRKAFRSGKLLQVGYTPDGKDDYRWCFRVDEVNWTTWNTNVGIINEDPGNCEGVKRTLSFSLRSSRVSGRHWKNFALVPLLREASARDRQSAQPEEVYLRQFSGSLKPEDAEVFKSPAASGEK
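TRPV1-expressing cells were cultured overnight at 35.5C and loaded with Fluo-8 calcium dye for 40 to 90 min at room temperature. After a 10 s baseline, compound was added and calcium influx was read kinetically for 3 min (ex 480/em 520 nm).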
TRPV1 agonist: HTS Assay for Compounds that Act as Agonists of the Vanilloid Receptor 1; TRPV1-expressing cells, Fluo-8 calcium influx, agonist mode; Transient receptor potential cation channel subfamily V member 1 (Homo sapiens), Q8NER1; AID 540275, 2011; activation, % at 8.33 µM; actives 0.19% (n = 320,000); in the data active = activation above about 80%; inconclusive = between about 30% and that limit
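TRPV1-expressing cells were cultured overnight at 35.5C and loaded with Fluo-8 calcium dye for 40 to 90 min at room temperature. After a 10 s baseline, compound was added and calcium influx was read kinetically for 3 min (ex 480/em 520 nm).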
D1 antagonist: Antagonist of Human D 1 Dopamine Receptor: qHTS. D(1A) dopamine receptor (Homo sapiens), P21728. HEK293 TREx D1 cells, calcium flux, dopamine EC80; hits give low values. activity change, negative = inhibition, % at 10 µM. actives 3.2% (n = 360,000); in the data active = activity change below about -30%
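Kinetic fluorescence of a calcium dye serves as the read-out. D1-expressing Hek293 Trex cells, induced overnight at 30 C, are exposed to compound for 180 s before an EC80 dopamine addition, then read 180 s further.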
D1 agonist: Allosteric Agonists of the Human D1 Dopamine Receptor: qHTS; actives 1% (n = 360,000); activation, % at 2 µM; HEK293 T-REx D1 cells, calcium flux, agonist mode; D(1A) dopamine receptor (Homo sapiens), P21728; AID 504660, 2011; in the data active = activation above about 30%
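Inducible HEK293 T-REx D1 cells, force-coupled to calcium signalling, were plated at 4000 cells/well with tetracycline and held overnight at 30 C. After no-wash calcium dye loading, compound-evoked calcium rise over 180 s flagged agonists.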
D1 potentiator: Potentiators of Human D1 Dopamine Receptor: qHTS; D(1A) dopamine receptor (Homo sapiens), P21728; potentiation, % at 10 µM; HEK293 TREx D1 cells, calcium flux, dopamine EC20 potentiation; actives 0.036% (n = 360,000); in the data active = potentiation above about 30%
Large screens that a line does not name were inactive; ! = not active in a repeat.

Cc1cccc(C)c1NC(=O)NCCCN1CCN(c2ccccc2)CC1	D1 antagonist -36
COc1ccc(N(CC(=O)N/N=C/c2ccc(-c3ccc([N+](=O)[O-])cc3)o2)S(=O)(=O)c2ccc(C)cc2)cc1	D1 agonist 73
COc1ccc(-c2[nH]ncc2CN2CCCC(C(=O)c3ccc(OC)cc3OC)C2)cc1 (stereo unspecified)	D1 antagonist -31
Cc1cc(NC(=O)CSCC(=O)Nc2cc(C(F)(F)F)ccc2N2CCOCC2)no1	none
CCc1ccc2oc(-c3cc(NC(=O)c4cc([N+](=O)[O-])ccc4N4CCOCC4)ccc3Cl)nc2c1	none (no result: TRPV1 PAM, TRPV1 agonist)
N#Cc1ccc2c(c1)C[C@]1(c3ccsc3)OC3=C(C(=O)OC4(CCCCC4)C3)C2O1	D1 antagonist -32
O=C(Nc1cc(C(F)(F)F)ccc1Cl)C(Sc1nnc(-c2cccs2)o1)c1ccccc1 (stereo unspecified)	D1 antagonist -45
Cc1[nH]c2ccccc2c1/C=N/NC(=O)c1cc(-c2ccncc2)nc2ccccc12	D1 antagonist -42.6
O=C(Cn1cc(S(=O)(=O)c2ccc(F)cc2)c(=O)c2cc3c(cc21)OCO3)Nc1ccccc1	D1 antagonist -34 (no result: TRPV1 PAM, TRPV1 agonist)
Cc1ccc2c(c1)-c1c(cnc3cc(-c4ccc(Cl)cc4)nn13)CO2	none (no result: TRPV1 PAM, TRPV1 agonist)
O=C(NCCN1CCN(c2cccc(Cl)c2)CC1)c1ccc(CSc2nc3ccncc3[nH]2)cc1	TRPV1 PAM inconclusive, D1 antagonist -48.4
CCS(=O)(=O)NCCc1csc(-c2cccnc2)n1	D1 antagonist -36
COc1ccc(CCNC(=O)c2c(O)nc3c(C)cccn3c2=O)cc1OC	none (no result: TRPV1 PAM, TRPV1 agonist)
CCC1CCCCN1C(=O)Cn1c(=O)n(CCCCCC(=O)NCc2ccc(F)cc2)c(=O)c2sccc21 (stereo unspecified)	none (no result: TRPV1 PAM, TRPV1 agonist)
Cc1nc(-c2coc3cc(OCC(=O)O)ccc3c2=O)cs1	none
CCc1noc(-c2ccc(N3CCCCC3C)c([N+](=O)[O-])c2)n1 (stereo unspecified)	none (no result: TRPV1 PAM, TRPV1 agonist)
Cc1oc(C)c(C(=O)Nc2ccc(CC(=O)O)cc2)c1C(=O)Nc1ccc(CC(=O)O)cc1	none
COC(=O)c1scc(C)c1NC(=O)/C=C/C(=O)O	D1 antagonist -47
CN=C1S/C(=C\c2cc(C)n(-c3ccccc3F)c2C)C(=O)N1C	TRPV1 agonist inconclusive, D1 antagonist -43
COc1cccc(-n2c(=O)c3c4c(sc3n(Cc3ccc(F)cc3Cl)c2=O)CCCC4)c1	none (no result: TRPV1 PAM, TRPV1 agonist)
Cc1cccc(C)c1NC(=O)C(=O)NCCCN1CCOCC1	none
Cc1ccc(S(=O)(=O)N(C)c2ccc(OCC(=O)Nc3nc(-c4ccccc4)cs3)cc2)cc1	D1 antagonist -37
CC(C)(C)c1ccc(OC(=O)c2cccnc2)cc1	D1 agonist 42.3
OC(CNC1CCCc2ccccc21)COc1ccc2ccccc2c1 (stereo unspecified)	none
O=C(Nc1ccc(Br)cc1)c1ccc2ncsc2c1	TRPV1 agonist inconclusive
Cc1cc(C)cc(C(=O)Nc2nnc(SCC(=O)NCC3CCCO3)s2)c1 (stereo unspecified)	none
COC(=O)c1ccc(/C=C/C(=O)c2ccc(OC)c(OC)c2)cc1	none
O=C(c1cc(COc2cccc3cnccc23)on1)N1CCCC(CCCO)C1 (stereo unspecified)	D1 antagonist -55
COc1ccc(-c2cc3ccc(OC(C)C(=O)O)cc3oc2=O)cc1 (stereo unspecified)	D1 antagonist -30
COc1ccc(NS(=O)(=O)c2c(C)n(C)c(=O)n(C)c2=O)cc1OC	D1 antagonist -31 (no result: TRPV1 PAM, TRPV1 agonist)
CC1CCN(C(=O)Cn2c(=O)n(CCCCCC(=O)NCc3ccccc3Cl)c(=O)c3sccc32)CC1	none (no result: TRPV1 PAM, TRPV1 agonist)
Cc1csc(SCC(=O)Nc2sc3c(c2C#N)CCC3)n1	D1 antagonist -31
CCCN(CCC)C(=O)Cn1c(=O)n(-c2ccc(OC)cc2)c(=O)c2ccc(C(=O)NCc3ccc(C)cc3)cc21	none (no result: TRPV1 PAM, TRPV1 agonist)
Cc1cccc(N(CC(=O)NCc2ccco2)C(=O)CCC(=O)Nc2nccs2)c1C	none (no result: D1 potentiator)
Cc1cccc(NC(=O)CSc2nc(=O)n(Cc3cccnc3)c3c2CCC3)c1	none (no result: TRPV1 PAM, TRPV1 agonist, D1 antagonist)
COc1ccc(NC(=O)CSc2nncn3c2cc2occc23)c(OC)c1	none (no result: TRPV1 PAM, TRPV1 agonist)
Cc1cc(-c2ccc(S(=O)(=O)Nc3ccc(Cl)cc3C)cc2)on1	none (no result: TRPV1 PAM, TRPV1 agonist)
CCOC(=O)Cc1csc(NC(=O)Nc2ccc(OC(F)(F)F)cc2)n1	D1 antagonist -36.0 (no result: TRPV1 PAM, TRPV1 agonist)
Cc1cc2ccccn2c1C(C[N+](=O)[O-])c1ccc(N(C)C)cc1 (stereo unspecified)	D1 agonist 42
CCC(NC(=S)NCc1ccc(F)cc1)c1ccccc1 (stereo unspecified)	TRPV1 agonist inconclusive, D1 agonist 40
CN1CCN(CC(=O)NC(=O)NC2CCCCC2)CC1	none
Cc1cc(Nc2cccc(Cl)c2)c2ccccc2n1	D1 antagonist -65
COc1ccc(NC(=O)CCC(=O)OCc2ccc(C(=O)Oc3ccc(Cl)cc3)cc2)cc1	D1 antagonist -31
CCCCN(C)C(=O)C1CCC(CNS(=O)(=O)c2ccc(Cl)cc2)CC1 (stereo unspecified)	none (no result: TRPV1 PAM, TRPV1 agonist)
C/C(=N\Nc1ccc(C#N)cc1[N+](=O)[O-])c1ccc(O)cc1	TRPV1 PAM inconclusive, D1 antagonist -43
COc1ccc(CN2C(=O)[C@@H]3C(c4ccc(F)cc4)=NO[C@@H]3C2=O)cc1	TRPV1 agonist inconclusive, D1 antagonist -37
CCOc1ccccc1CNC(=O)c1cnn(-c2ccc(C)cc2)c1-n1cccc1	none (no result: TRPV1 PAM, TRPV1 agonist)
O=C(Nc1nonc1-c1ccc(Cl)cc1)c1ccccc1F	none (no result: TRPV1 PAM, TRPV1 agonist)
COc1cc(CN2CCc3nc(N4CCN(c5ccccn5)CC4)ncc3C2)cc(OC)c1OC	D1 antagonist -31.0 (no result: TRPV1 PAM, TRPV1 agonist)
Cc1ccc(C(=O)OCC(=O)c2c[nH]c3ccccc23)cc1	none
CN(C)c1ccc(/C=C/c2cc[n+]([O-])cc2)cc1	D1 agonist 73
COc1ccc2c3n(nc2c1)CCN=C3c1cc(Cl)c(N)c(Cl)c1	D1 antagonist -35.5
CC1CCN(c2ccc3nnc(CCC(=O)Nc4ccc(F)c(F)c4)n3n2)CC1	D1 antagonist -30
Cc1ccc(S(=O)(=O)NNC(=O)Nc2ccc(C)c(C)c2)c(C)c1	D1 antagonist -35
COc1ccc(OC)c(CCNC(=O)CCn2c(=O)c3cccn3c3cccnc32)c1	none (no result: TRPV1 PAM, TRPV1 agonist)
CCOc1ccc(-c2c(C)nn3c(C)c(C(=O)NCc4ccc(Cl)cc4)cnc23)cc1OCC	none (no result: TRPV1 PAM, TRPV1 agonist)

Assay outcomes deposited in PubChem by National Center for Advancing Translational Sciences (NCATS).
